Inconclusive results are not listed. Activity calls are given as the source filed them. The calls were made as follows: active = hit-call score of the fitted dose curve at least 0.9, where 1 is the maximum; inconclusive = response in the unintended direction; inactive = score below 0.9.

human Retinoid X Receptor beta (RXRb), RXRB (gene 6257), sequence (P28702 whole entry, looked up): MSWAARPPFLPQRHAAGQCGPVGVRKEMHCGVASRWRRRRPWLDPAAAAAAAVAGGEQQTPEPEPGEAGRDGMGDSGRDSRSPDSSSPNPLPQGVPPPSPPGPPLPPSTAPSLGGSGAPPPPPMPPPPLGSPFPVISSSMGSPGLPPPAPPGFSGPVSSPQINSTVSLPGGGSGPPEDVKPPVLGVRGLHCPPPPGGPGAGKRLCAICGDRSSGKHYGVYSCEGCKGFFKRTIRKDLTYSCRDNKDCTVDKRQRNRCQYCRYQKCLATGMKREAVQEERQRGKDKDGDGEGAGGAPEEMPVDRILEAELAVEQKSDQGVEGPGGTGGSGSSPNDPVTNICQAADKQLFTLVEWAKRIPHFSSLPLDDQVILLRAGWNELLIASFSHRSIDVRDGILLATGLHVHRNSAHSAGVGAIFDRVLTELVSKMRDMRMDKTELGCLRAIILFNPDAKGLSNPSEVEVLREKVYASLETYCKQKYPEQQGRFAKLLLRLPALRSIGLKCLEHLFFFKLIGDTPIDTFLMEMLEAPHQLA

The test has as its target human Retinoid X Receptor beta (RXRb), RXRB (gene 6257) (UniProt P28702). The test can be described thus: ATG_hRXRb_EcoTox2: Attagene TRANS-FACTORIAL EcoTox-2 HepG2 Assay for human Retinoid X Receptor beta (RXRb). As for the experimental part: ATG_EcoTox2 is a cell-based, multiplexed assay created by modifying the existing Attagene TRANS-FACTORIAL system to include a panel of nuclear receptors from some or all the following species: human (Homo sapiens), african clawed frog (Xenopus laevis), rainbow trout (Oncorhynchus mykiss), japanese medaka (Oryzias latipes), and zebrafish (Danio rerio). The ECOTOX2-FACTORIAL format uses HepG2, a human liver cell line, with measurements taken at 24 hours after chemical dosing in a 24-well plate. ATG_hRXRb_EcoTox2 is one of 29 assay components calculated in the ATG_EcoTox2 assay. It is designed to make measurements of mRNA induction, a form of inducible reporter, as detected with fluorescence intensity signals by Reverse transcription polymerase chain reaction (RT-PCR) and Capillary electrophoresis technology.The assay endpoint ATG_hRXRb_EcoTox2 was analyzed in the positive analysis fitting direction relative to DMSO as the negative control and baseline of activity. Using a type of inducible reporter, measures of mRNA for gain-of-signal activity can be used to understand the reporter gene at the transcription factor-level as they relate to the gene RXRb. Furthermore, this assay endpoint can be referred to as a primary readout, because this assay has produced multiple assay endpoints where this one serves a reporter gene function. To generalize the intended target to other relatable targets, this assay endpoint is annotated to the nuclear receptor intended target family, where the subfamily is non-steroidal.
Human liver HepG2 cells are transiently transfected with multiple reporter transcription units (MRTUs) in 6-well plates using FuGene 6 reagent (Roche; 3 ml FuGene/1 mg DNA). The MRTU constructs are regulated by a cis-regulating element (promoter). Each RTU expresses a GAL4-UAS that regulates the transcription of a nearby target reporter gene sequence. A major difference between the CIS and TRANS system is that in CIS activities of endogenous TFs are measured, whereas the TRANS assay evaluates changes in activities of exogenous, chimeric NR-Gal4 proteins. […] At the end of 24 hour incubation, total RNA was isolated using TriZol reagent (Invitrogen). The isolated RNA is then reverse-transcribed using oligo(dT) primer and Mo-MLV reverse transcriptase (Invitrogen) with DNAse I (Ambion) treatment for 30 min. The one-tenth of the produced cDNA was amplified by PCR using Taq DNA polymerase (Invitrogen) and two reporter sequence-specific primers. The PCR products were fluorescently labeled by primer extension with 6-arboxyfluorescein (6-FAM) 5'-labeled reporter sequence-specific primer (2 min at 95 C, 20 s at 68 C and 10 min at 72 C) and these products were digested with 5U of HpaI (New England Biolabs) for 2h at 37 C. The fragments were purified using Qiaquick PCR columns (Qiagen), analyzed on an ABI 3130xL genetic analyzer (Applied Biosystems) with peak positions identified by using a set of X-rhodamine (ROX)-labeled MapMarker1000 molecular weight standards (BioVentures). The raw capillary electrophoresis data was processed using Attagraph software (Attagene).
Regarding `CC(C)(Oc1ccc(Cl)cc1)C(=O)O`, the compound was called inactive. As for `C[C@@H]1C[C@H]2[C@@H]3CCC4=CC(=O)C=C[C@]4(C)[C@@]3(F)[C@@H](O)C[C@]2(C)[C@@]1(O)C(=O)COP(=O)(O)O`, the call was inactive. Still for that read-out and setting: with `CC(C)OC(=O)C(C)(C)Oc1ccc(C(=O)c2ccc(Cl)cc2)cc1` the entry was “inactive”; with `CC(c1cc2ccccc2s1)N(O)C(N)=O` (centres undefined), “inactive”; with `CC(C)(Oc1ccc(CCNC(=O)c2ccc(Cl)cc2)cc1)C(=O)O`, “inactive”. In the case of `Cc1ccc(C)c(OCCCC(C)(C)C(=O)O)c1`, the AC50 is 18.6 µM (active).

Regarding `CN(CCOc1ccc(CC2SC(=O)NC2=O)cc1)c1ccccn1` (centres undefined), the AC50 was 13 µM (active). For `CC(C)(Oc1ccc(C2CC2(Cl)Cl)cc1)C(=O)O` (centres undefined), the call was inactive.

Consider `C[C@]12C=CC(=O)C=C1CC[C@@H]1[C@@H]2C(=O)C[C@@]2(C)[C@H]1CC[C@]2(O)C(=O)CO`, for which the call was inactive.

As a reminder, the AC50 is the concentration at which the activity in the assay is half-maximal.

The values are drawn from PubChem BioAssay AID2284354 (EPA ToxCast).
